Bioassay records as filed in PubChem.
CHT block = inhibits the human high affinity choline transporter; AID 488975; 0.86% of 310,000 active; Q9GZV3; CHT-expressing cells, membrane potential dye, choline response; hits give low values; B-score at 10 µM;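 active = B-score over 3 SD under the library average, and starting fluorescence ratio not unusually high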;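 note: choline stimulus applied at its EC90 after an EC20 pre-addition; B-score computed on integrated fluorescence ratio after choline addition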
Target sequence (Q9GZV3 whole entry, looked up): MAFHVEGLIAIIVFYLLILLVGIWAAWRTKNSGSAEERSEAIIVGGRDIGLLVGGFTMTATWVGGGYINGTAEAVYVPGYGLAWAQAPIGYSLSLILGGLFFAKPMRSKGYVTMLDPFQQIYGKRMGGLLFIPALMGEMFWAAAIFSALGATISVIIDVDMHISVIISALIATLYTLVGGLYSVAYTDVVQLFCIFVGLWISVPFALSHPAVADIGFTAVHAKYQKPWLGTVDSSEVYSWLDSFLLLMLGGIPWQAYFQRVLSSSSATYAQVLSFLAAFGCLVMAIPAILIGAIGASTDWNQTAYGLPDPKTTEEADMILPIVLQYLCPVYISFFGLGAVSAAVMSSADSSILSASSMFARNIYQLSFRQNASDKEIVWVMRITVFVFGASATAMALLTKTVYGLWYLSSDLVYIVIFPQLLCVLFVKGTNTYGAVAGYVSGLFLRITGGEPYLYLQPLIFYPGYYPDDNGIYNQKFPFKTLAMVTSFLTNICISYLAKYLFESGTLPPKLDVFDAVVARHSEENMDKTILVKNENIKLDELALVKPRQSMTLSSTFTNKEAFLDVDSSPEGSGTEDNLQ
VLA-4 inh = inhibition in a human VLA-4 binding assay; inhibition, % (about 7 µM as worked out from the volumes in the protocol); VLA-4 expressing cells, ligand binding flow cytometry; AID 2557; 0.2% of 330,000 active; P13612; in the data active = inhibition above about 50%
AI-2 QS mod = Vibrio harveyi AI-2 quorum sensing modulation; 0.4% of 300,000 active; Vibrio harveyi JMH597 AI-2 luminescence/OD600 ratio, 9 h; hits give low values; strain lacks LuxN and CqsS sensors; 0 = neutral-control median; activity change, % at 7.5 µM; in the data active = activity change below about -75%, passing the limit was not always enough;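 note: luminescence divided by OD600 gain over 9 h not by final OD600 alone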
CHT PAM = human CHT allosteric activation | 0.49% of 310,000 active | CHT-expressing cells, membrane potential dye, choline EC20; hits give high values; LV-AA mutant CHT in HEK293 cells | B-score at 10 µM | Q9GZV3;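 active = initial fluorescence not abnormally high and integrated response B-score, plate-corrected, over 3 SD above library mean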
Platelet DG rel = modulates dense granule release in human platelets. human platelet-rich plasma, SFLLRN dense granule ATP release, luminescence. inhibition, %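 (compounds screened at 7.5 µM in platelet-rich plasma)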. 0.22% of 300,000 active;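 active = mean replicate score, as percent of positive control, at or above 50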
HIF act = HIF pathway transcriptional activation; U2OS HRE-luciferase reporter, luminescence; normalized: DMSO 0%, desferrioxamine 100%; activation, % at 7.5 µM (by protocol); 0.32% of 300,000 active; AID 1910;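 active = mean activation of at least 10% of the iron chelator positive control signal, with at least half of replicates also reaching 10%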
CHT block conf = human CHT inhibition, confirmatory screen | shares compounds with CHT block | CHT-expressing cells, choline membrane potential dye; LV-to-AA substituted CHT, HEK293 cells | CHT activity remaining % of control (hits give low values), % at 10 µM | 70% of 2,400 active | AID 493221;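 active = choline transporter activity left, mean of duplicates at 10 µM, below buffer-only control mean minus 3 SD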;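 note: depolarization triggered by choline at its EC90 following an EC20 pre-addition; 0% = hemicholinium-3 full block and 100% = buffer-only control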
HEK293 MPD ctr = counter-screen for CHT inhibitors: effect in parental HEK293 cells. shares compounds with CHT block. membrane potential dye, choline response; active = decrease or increase beyond buffer ±3SD. membrane potential ratio readout (active if shifted either direction beyond buffer ±3SD; no single direction) at 10 µM. 4% of 2,400 active. AID 493222;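 note: parental cells lack the transporter so any hit is non-specific; ratio is peak minus trough fluorescence over baseline after EC90 choline challenge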
Active calls of the source: *; i = inactive; / = no result shown. Hits are enriched below; roughly 2.2% of the tested compounds scored in any of these assays.

SMILES | CHT block | VLA-4 inh | AI-2 QS mod | CHT PAM | Platelet DG rel | HIF act | CHT block conf | HEK293 MPD ctr
Cc1cc(C)c(C(=O)Nc2ccc(S(=O)(=O)Nc3ccccn3)cc2)c(C)c1 | -14* | 1 | 7 | i | -43 | 0 | 5.0%* | i
COc1ccc(C(=O)NC2CCc3ccccc32)cc1OC1CCN(C(C)C)CC1 (centres undefined) | -9* | 21 | 5 | i | 11 | 1 | 16%* | i
C/C(=N\O)C(C)Oc1ccc(Cl)cc1 (centres undefined) | i | 5 | 7 | i | 3 | 0 | / | /
CCc1ccc(N/C(=N/c2nc(C)cc(C)n2)NC(C)=O)cc1 | -5.8* | -6 | -8 | i | -11 | 2 | 58%* | i
COc1ccc(NC(=S)N2CCN(C)CC2)cc1 | i | 3 | 13 | i | 2 | 0 | / | /
Cc1ccc(C(=O)/C=C/C(=O)O)cc1 | -5.8* | -4 | -40 | i | -7 | 0 | 26%* | i
Cn1c(=O)[nH]c2nnc(-c3ccc(Cl)c(Cl)c3)nc2c1=O | -5* | 1 | 27 | i | -13 | 2 | 34%* | i
O=C(Cc1ccc(Cl)cc1)NNC(=S)NC(=O)c1cccs1 | -5.2* | 16 | -51 | i | 5 | 0 | i | i
Cc1c(C(=O)OCC(=O)Nc2ccc(C(=O)N(C)C)cc2)oc2ccccc12 | i | -9 | 20 | i | -30 | 0 | / | /
CC(C)CCSc1cc(NCCO)c([N+](=O)[O-])c2nonc12 | -5.8* | 1 | 5 | i | 1 | 0 | i | i
CCCn1c2ccccc2c2cnn(CC(=O)NCCN(CC)CC)c(=O)c21 | -9.1* | 11 | 14 | i | -1 | 1 | -3.9%* | i
CC(C)(C)c1nc2cc(Cl)c([N+](=O)[O-])cc2o1 | -14* | 1 | 29 | i | 2 | 0 | i | i
CN(c1ccc(O)cc1)c1nc(-c2cccs2)cs1 | -5.1* | 27 | 4 | i | 0 | 6 | 70%* | i
CN(C)S(=O)(=O)c1cccc(NC(=O)CSc2ncnc3ccccc23)c1 | i | -2 | -46 | i | 20 | 1 | / | /
O=C(Cc1ccc(F)cc1)c1ccc(O)cc1O | i | 39 | -42 | i | 0 | 0 | / | /
COc1ccc(S(=O)(=O)N2CCCCC2)cc1NC(=O)Cc1cccs1 | / | -4 | / | / | / | / | / | /
CCOc1ccc(/C=C2\SC(=S)N(NS(=O)(=O)c3ccc(C)cc3)C2=O)cc1OC | -6.1* | 9 | 163 | i | -21 | 0 | 60%* | i
COc1ccc(S(=O)(=O)NCC(c2cccnc2)N2CCN(C)CC2)cc1OC (centres undefined) | i | -24 | 8 | i | -5 | 0 | / | /
O=C(NNC(=O)c1cccc(S(=O)(=O)N2CCN(c3ccccc3)CC2)c1)c1ccc(Cl)cc1 | -5.4* | 14 | -12 | i | -13 | 0 | i | i
COc1cccc2cc(C(=O)N3CCC(C)CC3)c(=O)oc12 | i | -18 | 29 | i | 13 | 0 | / | /
Cc1ccc(-c2nc(CN(C)Cc3ccc4nccnc4c3)c(C)o2)s1 | -5.2* | 4 | 20 | i | -1 | 0 | i | i
O=c1c2c(C(F)(F)F)cc(C(F)(F)F)nc2[nH]n1-c1ccccc1 | -6.1* | 3 | 7 | i | -1 | 0 | 46%* | i
Cc1ccccc1NC(=O)c1ccccc1N(C)S(=O)(=O)c1ccccc1 | i | -4 | 3 | i | -16 | 0 | / | /
Cc1noc(C)c1CSc1nc2ccccc2n1CCc1ccccc1 | -5* | -6 | 8 | i | 21 | 0 | i | i
COc1nnc(-c2ccc(N3CCCCC3)c(NC(=O)C3CCCCC3)c2)c2ccccc12 | i | 0 | 24 | i | -4 | 0 | / | /
SMILES | CHT block | VLA-4 inh | AI-2 QS mod | CHT PAM | Platelet DG rel | HIF act | CHT block conf | HEK293 MPD ctr
Cc1ccc(C2=C(O)c3ccccc3C(=O)C2=O)cc1 | i | 2 | 25 | i | -11 | 0 | / | /
Cc1ccc(CN2CCN(Cc3ccc4cccc(F)c4n3)CC2CCO)cc1 (centres undefined) | i | 3 | 13 | i | 1 | -3 | / | /
CCOc1cc(C(=O)NCCC(=O)N2CCC3(CC2)NCCc2[nH]cnc23)cc(OCC)c1OCC | i | 8 | 38 | i | 1 | 0 | / | /
COc1ccc(NC(=S)NCCc2ccccc2)c(C)c1 | i | 2 | 25 | i | -5 | 0 | / | /
CN(/N=C/c1cc(Cl)cc(Cl)c1O)C(=S)NC(C)(C)C | -5.4* | -3 | 22 | i | 8 | 0 | 68%* | i
Cc1ccnc(SCc2cc(=O)c(OC(=O)c3ccc(S(=O)(=O)N(C)C)cc3)co2)n1 | -6.5* | 6 | 27 | i | -8 | 0 | 58%* | i
O=C(NNc1nc(-c2ccccc2)cs1)c1ccc(F)cc1 | -5.2* | -5 | 24 | i | -27 | 0 | 71%* | i
O=S(=O)(Nc1nc2ccccc2nc1NCC1CCCO1)c1ccccc1 (centres undefined) | i | 2 | 3 | i | 9 | 0 | / | /
C=CCn1c(SCC(=O)NC(=O)NC2CCCC2)nnc1C1CCCCC1 | -5* | 12 | 19 | i | 1 | 0 | 68%* | i
CN(C)c1ccc(C(=O)NCC(c2cccs2)N2CCOCC2)cc1 (centres undefined) | / | -14 | / | / | / | / | / | /
Cc1ccc(C)c(NC(=O)C(=O)NCC2CCCN2S(=O)(=O)c2cccs2)c1 (centres undefined) | i | 2 | 4 | i | 1 | 0 | / | /
Cc1cc(C)c(S(=O)(=O)Nc2ccc(N(C)C)cc2)c(C)c1-n1cnnn1 | i | -3 | 3 | i | 7 | 1 | / | /
Cc1cc(N2CCCC2)nc2c(C)cccc12 | i | 11 | -13 | i | 2 | 0 | / | /
Cn1c(-c2ccccc2)cnc1SCc1nc2ccccc2c(=O)[nH]1 | -5.3* | 8 | 14 | i | -10 | 2 | 60%* | i
COc1ccc(C)cc1NC(=O)CN1CCCC1c1ccc2c(c1)OCCCO2 (centres undefined) | / | 8 | / | / | / | / | / | /
COc1ccc(-c2ccc(-c3noc(-c4ccccc4OC)n3)c(OC)n2)cc1 | -5* | -8 | 11 | i | 2 | 1 | i | i
Cc1ccc(OCCCN2CCOCC2)c([N+](=O)[O-])c1 | -6.1* | 19 | 10 | i | 2 | 1 | i | i
